The panel holds about 79,000 compounds, 15% with a hit somewhere; the sample as a whole holds those more often. Values without a mark were called inactive. Activity calls are given as the source filed them. Cut-off read from the data, not from the text of the source: active = growth inhibition above about 70%; inactive = the rest.
Experiment: NCI Yeast Anticancer Drug Screen. Data for the rad50 strain (AID 155);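 note: 0% = growth of vehicle-only cultures of the same strain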
Conditions: S. cerevisiae rad50 strain growth inhibition; at 50.0 µM (retest, dose inferred, filed as 5.0); hits give high values
In short: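 Genetically altered yeast (DNA repair pathway); compound treatment; growth inhibition vs vehicle ctrl.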

SMILES | growth inhibition
Cc1ccc(O)c(C(c2cc(C)ccc2O)c2ccccc2Cl)c1 | 99% (active)
O=c1ssc(=Nc2ccc(Cl)cc2)n1-c1ccc(Cl)cc1 | 99% (active)
CC(=O)OC1CCC2(C)C(CCC3C4=CCC(C5COC(=O)C5)C4(C)CCC32)C1 (stereo not given) | 79% (active)
CCN(CC)CCCC(C)Nc1cc(F)cc2cccnc12 (stereo not given) | 81% (active)
CC1CN(CCCN2c3ccccc3Sc3ccc(Cl)cc32)C(C)(C)C1 (stereo not given) | 99% (active)
O=S(=O)(O)c1ccc2c(c1)C1C(C3C2C2(Cl)C(Cl)=C(Cl)C3(Cl)C2(Cl)Cl)C2(Cl)C(Cl)=C(Cl)C1(Cl)C2(Cl)Cl (stereo not given) | 80% (active)
OC(CN1CCC(c2ccccc2)CC1)c1ccc(Br)cc1 (stereo not given) | 74% (active)
CCOC(=O)/C(C#N)=C\c1cccc2ccccc12 | 57%
COc1ccc2c(c1)CCC(N1CCCC(O)C1)C2 (stereo not given) | 98% (active)
COc1cccc(N2CCN(CC(O)COc3cc4c(c5c3CCCC5)CCCC4)CC2)c1 (stereo not given) | 95% (active)
CC(=O)Oc1ccc(Cl)cc1Cc1cc(Cl)ccc1OC(C)=O | 85% (active)
CC(O)c1c2c(cc3c1CC1(C3)Cc3cc4c(c(C(C)O)c3C1)CCC4)CCC2 (stereo not given) | 98% (active)
O=c1c2ccccc2nc(-c2ccccc2)n1NC(=S)Nc1ccc(Cl)cc1[N+](=O)[O-] | 17%
O=C(CCCN1CCc2[nH]c3cc(F)ccc3c2C1)c1ccc(F)cc1 | 97% (active)
OC(C(=Nc1ccccc1)c1ccccc1)c1ccccc1 (stereo not given) | 96% (active)
N#CC1CCCC(Cc2ccccc2)(c2ccccc2)C1=O (stereo not given) | 93% (active)
CC(OC(=O)Nc1cccc(Cl)c1)c1ccccc1 (stereo not given) | 99% (active)
O=C(O)/C=C/c1c2ccccc2cc2ccccc12 | 96% (active)
Cc1c[nH]c2c(O)cc3c(c12)[C@H](CCl)CN3C(=O)c1cc2cc(NC(=O)Nc3ccc4[nH]c(C(=O)N5C[C@@H](CCl)c6c5cc(O)c5[nH]cc(C)c65)cc4c3)ccc2[nH]1 | 70% (active)
Cc1ccc(S(=O)(=O)OC(C=O)C(O)C(O)COC(c2ccccc2)(c2ccccc2)c2ccccc2)cc1 (stereo not given) | 98% (active)

SMILES | growth inhibition
COc1cc2c(cc1C(C)C)CCC1C(C)(C#N)CCCC21C (stereo not given) | -21%
Fc1ccc(NC(=S)SCc2ccc(Cl)c(Cl)c2)c(F)c1 | 98% (active)
COC(=O)/C=C(\NC1CC(OC2C[C@](O)(C(C)=O)Cc3c(O)c4c(c(O)c32)C(=O)c2c(OC)cccc2C4=O)OC(C)C1O)C(=O)OC (stereo not given in full) | 97% (active)
O=C1CSC(=S)N1c1ccc(F)cc1F | 86% (active)
CS(=O)(=O)OCCN(CCOS(C)(=O)=O)c1ccc(C=Nc2ccc3ccccc3c2)c(Cl)c1 | 22%
CN(C)C(=O)Nc1ccc(Cc2ccc(NC(=O)N(C)C)cc2)cc1 | -32%
O=c1c(Cl)c(Cl)c(=O)c2sc3cc(Cl)ccc3[nH]c1=2 | 51%
O=S(=O)(O)C(O)c1ccc2ccc3cccc4ccc1c2c34 (stereo not given) | 95% (active)
N#Cc1cc([N+](=O)[O-])ccc1NC(=O)/C(=N/N)C(C(=O)c1ccc(Cl)c(Cl)c1)C1OC(=O)c2ccccc21 (stereo not given) | 23%
O=C(Nc1ccc(Cl)c(Cl)c1Cl)Oc1c(Cl)c(Cl)c(Cl)c(Cl)c1Cl | 97% (active)
O=[N+]([O-])c1cc(Cl)cc2c1nc(NCCO)c1ccccc12 | 90% (active)
CCNc1nc(C(F)(F)F)nc2nc[nH]c12 | -5%
CC1CCN(CCOC(=O)C(c2ccccc2)C2C=CCCC2)C1 (stereo not given) | 34%
CCOC(=O)c1c(N)sc2c1CCCCC2 | -118%
CC(C(O)Cc1ccccc1)N(C)N=Nc1ccc([N+](=O)[O-])cc1 (stereo not given) | 84% (active)
O=[N+]([O-])c1ccc(/C=c2\sc3scc(-c4ccc([N+](=O)[O-])cc4)[n+]3\c2=C/c2ccc([N+](=O)[O-])cc2)cc1 | 99% (active)
Oc1cc(C(c2ccccc2)c2ccccc2)c2ccccc2c1O | 1%
CC1=CC2OC3CC4OC(=O)/C=C/C=C/C(C(C)O)OCC(=O)C(C)CC(=O)OCC2(CC1)C4(C)C31CO1 (stereo not given) | 98% (active)
CC(NNC(=S)N1CCCCCC1)c1cc2ccccc2cn1 (stereo not given) | 95% (active)
CC(C)C1=CC23CCC4C(C)(C(=O)O)CCCC4(C)C2CC1C1C(=O)C=CC(=O)C13 (stereo not given) | 93% (active)

Same assay, conditions: S. cerevisiae rad50 strain growth inhibition; at 50.0 µM; hits give high values

SMILES | growth inhibition
Cc1ccc(O)c(C(c2cc(C)ccc2O)c2ccccc2Cl)c1 | 98.2% (active)
O=c1ssc(=Nc2ccc(Cl)cc2)n1-c1ccc(Cl)cc1 | 98.5% (active)
CC(=O)OC1CCC2(C)C(CCC3C4=CCC(C5COC(=O)C5)C4(C)CCC32)C1 (stereo not given) | 77.2% (active)
CCN(CC)CCCC(C)Nc1cc(F)cc2cccnc12 (stereo not given) | 93.2% (active)
CC1CN(CCCN2c3ccccc3Sc3ccc(Cl)cc32)C(C)(C)C1 (stereo not given) | 99.7% (active)
O=S(=O)(O)c1ccc2c(c1)C1C(C3C2C2(Cl)C(Cl)=C(Cl)C3(Cl)C2(Cl)Cl)C2(Cl)C(Cl)=C(Cl)C1(Cl)C2(Cl)Cl (stereo not given) | 85.9% (active)
OC(CN1CCC(c2ccccc2)CC1)c1ccc(Br)cc1 (stereo not given) | 87.7% (active)
CCOC(=O)/C(C#N)=C\c1cccc2ccccc12 | 84% (active)
COc1ccc2c(c1)CCC(N1CCCC(O)C1)C2 (stereo not given) | 48.9%
COc1cccc(N2CCN(CC(O)COc3cc4c(c5c3CCCC5)CCCC4)CC2)c1 (stereo not given) | 64.2%
CC(=O)Oc1ccc(Cl)cc1Cc1cc(Cl)ccc1OC(C)=O | 94.2% (active)
CC(O)c1c2c(cc3c1CC1(C3)Cc3cc4c(c(C(C)O)c3C1)CCC4)CCC2 (stereo not given) | 71.1% (active)
O=c1c2ccccc2nc(-c2ccccc2)n1NC(=S)Nc1ccc(Cl)cc1[N+](=O)[O-] | 23.1%
O=C(CCCN1CCc2[nH]c3cc(F)ccc3c2C1)c1ccc(F)cc1 | 84.8% (active)
OC(C(=Nc1ccccc1)c1ccccc1)c1ccccc1 (stereo not given) | 98.7% (active)
N#CC1CCCC(Cc2ccccc2)(c2ccccc2)C1=O (stereo not given) | 98.8% (active)
CC(OC(=O)Nc1cccc(Cl)c1)c1ccccc1 (stereo not given) | 99.2% (active)
O=C(O)/C=C/c1c2ccccc2cc2ccccc12 | 97.1% (active)
Cc1c[nH]c2c(O)cc3c(c12)[C@H](CCl)CN3C(=O)c1cc2cc(NC(=O)Nc3ccc4[nH]c(C(=O)N5C[C@@H](CCl)c6c5cc(O)c5[nH]cc(C)c65)cc4c3)ccc2[nH]1 | 17.4%
Cc1ccc(S(=O)(=O)OC(C=O)C(O)C(O)COC(c2ccccc2)(c2ccccc2)c2ccccc2)cc1 (stereo not given) | 87.8% (active)

SMILES | growth inhibition
COc1cc2c(cc1C(C)C)CCC1C(C)(C#N)CCCC21C (stereo not given) | 34.4%
Fc1ccc(NC(=S)SCc2ccc(Cl)c(Cl)c2)c(F)c1 | 98.5% (active)
COC(=O)/C=C(\NC1CC(OC2C[C@](O)(C(C)=O)Cc3c(O)c4c(c(O)c32)C(=O)c2c(OC)cccc2C4=O)OC(C)C1O)C(=O)OC (stereo not given in full) | 97.5% (active)
O=C1CSC(=S)N1c1ccc(F)cc1F | 89.8% (active)
CS(=O)(=O)OCCN(CCOS(C)(=O)=O)c1ccc(C=Nc2ccc3ccccc3c2)c(Cl)c1 | 10.4%
CN(C)C(=O)Nc1ccc(Cc2ccc(NC(=O)N(C)C)cc2)cc1 | -3%
O=c1c(Cl)c(Cl)c(=O)c2sc3cc(Cl)ccc3[nH]c1=2 | 95.5% (active)
O=S(=O)(O)C(O)c1ccc2ccc3cccc4ccc1c2c34 (stereo not given) | 94.4% (active)
N#Cc1cc([N+](=O)[O-])ccc1NC(=O)/C(=N/N)C(C(=O)c1ccc(Cl)c(Cl)c1)C1OC(=O)c2ccccc21 (stereo not given) | 91.8% (active)
O=C(Nc1ccc(Cl)c(Cl)c1Cl)Oc1c(Cl)c(Cl)c(Cl)c(Cl)c1Cl | 99.5% (active)
O=[N+]([O-])c1cc(Cl)cc2c1nc(NCCO)c1ccccc12 | 75.1% (active)
CCNc1nc(C(F)(F)F)nc2nc[nH]c12 | 6.15%
CC1CCN(CCOC(=O)C(c2ccccc2)C2C=CCCC2)C1 (stereo not given) | 62.9%
CCOC(=O)c1c(N)sc2c1CCCCC2 | 47%
CC(C(O)Cc1ccccc1)N(C)N=Nc1ccc([N+](=O)[O-])cc1 (stereo not given) | 64.3%
O=[N+]([O-])c1ccc(/C=c2\sc3scc(-c4ccc([N+](=O)[O-])cc4)[n+]3\c2=C/c2ccc([N+](=O)[O-])cc2)cc1 | 86.9% (active)
Oc1cc(C(c2ccccc2)c2ccccc2)c2ccccc2c1O | 97.6% (active)
CC1=CC2OC3CC4OC(=O)/C=C/C=C/C(C(C)O)OCC(=O)C(C)CC(=O)OCC2(CC1)C4(C)C31CO1 (stereo not given) | 90.8% (active)
CC(NNC(=S)N1CCCCCC1)c1cc2ccccc2cn1 (stereo not given) | 86.2% (active)
CC(C)C1=CC23CCC4C(C)(C(=O)O)CCCC4(C)C2CC1C1C(=O)C=CC(=O)C13 (stereo not given) | 94.3% (active)
